Experiments:
Format in all cases: functional
[1] = tested on: Plasmodium falciparum; assay: GSK_TCMDC: Inhibition of Plasmodium falciparum 3D7 in whole red blood cells, using parasite LDH activity as an index of growth. Test compounds present at 2uM
[2] = tested on: Plasmodium falciparum; assay: GSK_TCMDC: Inhibition of Plasmodium falciparum Dd2 in whole red blood cells, using parasite LDH activity as an index of growth. Test compounds present at 2uM
[3] = tested on: HepG2; assay: GSK_TCMDC: Percent inhibition of human HepG2 cell line. Test compounds present at 10uM.

Compound | Inhibition [1] | Inhibition [2] | Inhibition [3]
Cl.O=C(/C=C/c1ccc(Cl)cc1)Nc1ccc2nc(CN3CCCC3)ccc2c1 | 85% | 30% | 47%
CCC(NC(=O)c1ccccc1NC(=O)c1ccc(C)cc1)C(=O)OC (stereo not given) | 95% | 86% | 0%
CN1CCN(c2cccc(-c3nnc(-c4ccc(OCC(=O)NCc5cccc(C(F)(F)F)c5)c([N+](=O)[O-])c4)o3)c2)CC1 | 90% | 72% | 25%
Cc1nnsc1C(=O)Nc1cccc(-c2ccc(-c3nc4cccc(C)c4[nH]3)s2)c1 | 100% | 44% | 46%
CCCC(C)N(Cc1ccc(C(C)(C)C)cc1)C(=O)c1ccc(OC)cc1 (stereo not given) | 100% | 98% | 7%
CCNc1cc(C(=O)N[C@@H](Cc2ccccc2)[C@H](O)CNCc2cc(OC)cc(OC)c2)cc(N2CCCC2=O)c1.Cl | 100% | 75% | 0%
CSc1nc2nc(C)c(Cc3cccc(F)c3)c(C)n2n1 | 87% | 45% | 3%
CC(CCc1ccccc1)NCC(O)c1ccc2c(c1)S(=O)(=O)c1ccccc1N2 (stereo not given) | 95% | 4% | 17%
O=C(Nc1cccc(C(F)(F)F)c1)Nc1ccc(Cl)c(C(F)(F)F)c1 | 99% | 99% | 0%
CS(=O)(=O)c1ccc(CCNCc2ccc(-c3ccc(CN(C(=O)C4CC(=O)c5ccccc54)C4CCN(Cc5ccccc5)CC4)cc3)nc2)cc1.O=C(O)C(F)(F)F (stereo not given) | 100% | 49% | 9%
